Targets with a hit are over-represented here; the source holds about 7,900 in all. About 0.6% of all pairs of compound and target were hits. Values without a mark were called inactive.
Legend:
Test in all cases: log2 fold change, soluble protein after heating vs DMSO (PISA); higher = thermal stabilisation; K562 cells, 10 uM, 30 min; active = over 0.2 and 3.5 SD of the protein, either way, in both replicates (recomputed)
[1] = compound: CN1CCN(CCOc2cc(OC3CCOCC3)c3c(Nc4c(Cl)ccc5c4OCO5)ncnc3c2)CC1 [saracatinib]
How it was run: (§1)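 Quantification of soluble protein used TMTpro 16plex LC-MS/MS, with channel sums equalised. Samples were the supernatant after 21,000xg for 90 min of pooled aliquots from K562 cells (2×10^6 cells/mL) treated with 10 μM compound for 30 min, heated for 3 min over 48°C-58°C, and extracted in PBS with 0.5% NP-40 at 4°C. Values, from duplicates, describe thermal stability against control samples on a log2 fold-change scale.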

[2] = compound: CN1CCN(c2nc(C3=C(c4c[nH]c5ccccc45)C(=O)NC3=O)c3ccccc3n2)CC1 [sotrastaurin]
How it was run: as §1

[3] = compound: CN1CC[C@H](c2c(O)cc(O)c3c(=O)cc(-c4ccccc4Cl)oc23)[C@H](O)C1 [alvocidib]
How it was run: as §1

[4] = compound: CN1CCc2c(c3ccccc3n2Cc2ccc(C(=O)NO)cc2)C1 [Tubastatin A]
How it was run: as §1

[5] = compound: CNC(=O)C1=CC=CC=C1NC2=NC(=NC=C2Cl)NC3=C(C=C(C=C3)N4CCOCC4)OC
How it was run: as §1

[6] = compound: CNC(=O)c1ccc(Nc2ncc(C(F)(F)F)c(NCc3nccnc3N(C)S(C)(=O)=O)n2)cc1 [defactinib]
How it was run: as §1

[7] = compound: CNCc1ccc(-c2[nH]c3cc(F)cc4c3c2CCNC4=O)cc1 [rucaparib]
How it was run: as §1

[8] = compound: CNc1nc(-c2ccc3c(N)n[nH]c3c2)cc(N2C[C@@H](C(=O)NC3CCCCC3)CC[C@H]2C)n1
How it was run: as §1

[9] = compound: COC(=O)N[C@@H](C)CNc1nccc(-c2cn(C(C)C)nc2-c2cc(Cl)cc(NS(C)(=O)=O)c2F)n1 [encorafenib]
How it was run: as §1

[10] = compound: COC(=O)[C@H](CCSC)NC(=O)C1=C(C=C(C=C1)NC[C@H](CS)N)C2=CC=CC=C2
How it was run: as §1

[11] = compound: COC1=CC=C(C=C1)CN2C=CC3=C2C=C(C=C3)C(=O)NO
How it was run: as §1

[12] = compound: CON(C)C(=O)N1N=C(c2cc(F)ccc2F)S[C@@]1(CCCN)c1ccccc1 [filanesib]
How it was run: as §1

[13] = compound: CO[C@H]1C[C@@H]2CC[C@@H](C)[C@@](O)(O2)C(=O)C(=O)N2CCCC[C@H]2C(=O)O[C@H]([C@H](C)C[C@@H]2CC[C@H](n3cnnn3)[C@H](OC)C2)CC(=O)[C@H](C)/C=C(\C)[C@@H](O)[C@@H](OC)C(=O)[C@H](C)C[C@H](C)/C=C/C=C/C=C/1C [zotarolimus]
How it was run: as §1

[14] = compound: COc1cc(C(=O)O)ccc1NC(=O)[C@@H]1N[C@@H](CC(C)(C)C)[C@](C#N)(c2ccc(Cl)cc2F)[C@H]1c1cccc(Cl)c1F [idasanutlin]
How it was run: as §1

[15] = compound: COc1cc(Nc2ncc3c(n2)-c2ccc(Cl)cc2C(c2c(F)cccc2OC)=NC3)ccc1C(=O)O [alisertib]
How it was run: as §1

[16] = compound: COc1cc2nc(-c3cc(F)ccc3O)nc(N[C@@H]3CNC[C@H]3C(C)(C)O)c2cc1OC
How it was run: as §1

[17] = compound: COc1cc2ncnc(Nc3ccc(F)c(Cl)c3)c2cc1OCCCN1CCOCC1 [gefitinib]
How it was run: as §1

[18] = compound: COc1cccc2cc(-c3nc([C@H]4CC[C@H](C(=O)O)CC4)n4ncnc(N)c34)[nH]c12
How it was run: as §1

[19] = compound: CS(=O)(=O)CCNCc1ccc(-c2ccc3ncnc(Nc4ccc(OCc5cccc(F)c5)c(Cl)c4)c3c2)o1 [lapatinib]
How it was run: as §1

[20] = compound: CS(=O)(=O)N1CCN(Cc2cc3nc(-c4cccc5[nH]ncc45)nc(N4CCOCC4)c3s2)CC1 [pictilisib]
How it was run: as §1

UniProt Q13523, sequence (Q13523 whole entry, looked up): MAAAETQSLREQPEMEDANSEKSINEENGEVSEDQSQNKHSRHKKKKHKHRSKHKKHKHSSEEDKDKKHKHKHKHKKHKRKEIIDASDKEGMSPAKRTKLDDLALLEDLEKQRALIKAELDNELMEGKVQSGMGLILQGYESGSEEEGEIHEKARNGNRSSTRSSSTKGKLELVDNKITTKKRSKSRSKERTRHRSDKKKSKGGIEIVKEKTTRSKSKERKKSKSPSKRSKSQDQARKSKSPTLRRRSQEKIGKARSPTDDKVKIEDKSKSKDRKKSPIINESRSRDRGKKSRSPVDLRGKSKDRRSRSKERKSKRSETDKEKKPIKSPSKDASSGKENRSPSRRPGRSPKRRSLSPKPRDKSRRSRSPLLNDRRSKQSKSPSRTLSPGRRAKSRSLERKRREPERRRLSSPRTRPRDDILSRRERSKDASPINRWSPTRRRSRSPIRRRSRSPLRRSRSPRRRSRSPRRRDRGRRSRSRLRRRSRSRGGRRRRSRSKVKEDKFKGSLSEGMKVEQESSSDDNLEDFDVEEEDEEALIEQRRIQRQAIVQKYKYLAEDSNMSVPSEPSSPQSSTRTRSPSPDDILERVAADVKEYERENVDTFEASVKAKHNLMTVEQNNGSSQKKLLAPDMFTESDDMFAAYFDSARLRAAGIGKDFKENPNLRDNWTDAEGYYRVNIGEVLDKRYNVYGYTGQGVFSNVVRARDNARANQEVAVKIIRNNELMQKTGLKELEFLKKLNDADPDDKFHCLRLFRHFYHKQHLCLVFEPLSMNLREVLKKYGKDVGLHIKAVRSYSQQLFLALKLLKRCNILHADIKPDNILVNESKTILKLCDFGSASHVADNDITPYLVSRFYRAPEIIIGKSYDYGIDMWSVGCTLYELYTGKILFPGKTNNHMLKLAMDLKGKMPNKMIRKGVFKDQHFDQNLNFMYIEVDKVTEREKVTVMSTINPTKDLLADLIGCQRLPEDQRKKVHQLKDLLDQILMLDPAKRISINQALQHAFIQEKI
UniProt P14618, sequence (P14618 whole entry, looked up): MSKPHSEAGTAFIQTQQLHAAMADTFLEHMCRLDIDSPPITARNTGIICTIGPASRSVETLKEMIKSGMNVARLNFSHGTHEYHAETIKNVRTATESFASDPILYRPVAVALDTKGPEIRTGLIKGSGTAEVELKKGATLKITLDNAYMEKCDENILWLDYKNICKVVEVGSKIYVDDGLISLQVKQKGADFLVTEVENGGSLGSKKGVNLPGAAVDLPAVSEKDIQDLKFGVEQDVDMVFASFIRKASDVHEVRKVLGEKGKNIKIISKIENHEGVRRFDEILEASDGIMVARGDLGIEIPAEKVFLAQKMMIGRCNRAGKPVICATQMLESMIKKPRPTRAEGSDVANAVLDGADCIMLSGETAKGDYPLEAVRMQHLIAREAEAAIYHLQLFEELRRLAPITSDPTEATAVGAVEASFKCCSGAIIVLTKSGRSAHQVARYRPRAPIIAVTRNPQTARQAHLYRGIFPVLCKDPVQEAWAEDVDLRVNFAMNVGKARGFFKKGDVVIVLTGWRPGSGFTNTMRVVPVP
UniProt Q5JRX3, sequence (Q5JRX3 whole entry, looked up): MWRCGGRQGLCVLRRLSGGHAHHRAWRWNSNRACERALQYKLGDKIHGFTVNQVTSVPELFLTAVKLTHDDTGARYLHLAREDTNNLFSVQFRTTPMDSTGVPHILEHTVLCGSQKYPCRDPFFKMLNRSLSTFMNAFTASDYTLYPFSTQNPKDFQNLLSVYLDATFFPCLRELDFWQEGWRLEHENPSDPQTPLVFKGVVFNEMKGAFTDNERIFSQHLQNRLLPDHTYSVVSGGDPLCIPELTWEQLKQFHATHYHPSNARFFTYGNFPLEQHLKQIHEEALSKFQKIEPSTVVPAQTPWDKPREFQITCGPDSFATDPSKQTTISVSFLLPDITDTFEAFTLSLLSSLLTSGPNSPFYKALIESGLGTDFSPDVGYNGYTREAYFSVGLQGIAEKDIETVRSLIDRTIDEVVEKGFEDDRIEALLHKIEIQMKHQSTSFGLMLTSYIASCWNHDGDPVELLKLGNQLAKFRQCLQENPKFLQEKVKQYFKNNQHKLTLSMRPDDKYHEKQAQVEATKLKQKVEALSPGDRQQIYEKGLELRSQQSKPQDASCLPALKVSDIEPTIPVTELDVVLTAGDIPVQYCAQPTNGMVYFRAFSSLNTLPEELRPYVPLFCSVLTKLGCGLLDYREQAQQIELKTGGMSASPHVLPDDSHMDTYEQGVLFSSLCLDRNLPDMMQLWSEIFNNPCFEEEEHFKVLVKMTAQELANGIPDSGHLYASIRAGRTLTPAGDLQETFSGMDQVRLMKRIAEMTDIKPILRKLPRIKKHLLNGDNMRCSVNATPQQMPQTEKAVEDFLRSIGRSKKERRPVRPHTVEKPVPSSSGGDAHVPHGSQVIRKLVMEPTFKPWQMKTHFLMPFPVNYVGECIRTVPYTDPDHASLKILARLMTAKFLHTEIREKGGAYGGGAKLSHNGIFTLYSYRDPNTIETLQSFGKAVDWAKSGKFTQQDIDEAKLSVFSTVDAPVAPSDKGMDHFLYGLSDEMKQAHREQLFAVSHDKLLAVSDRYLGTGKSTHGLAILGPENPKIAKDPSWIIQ
UniProt Q8NBL1, sequence (Q8NBL1 whole entry, looked up): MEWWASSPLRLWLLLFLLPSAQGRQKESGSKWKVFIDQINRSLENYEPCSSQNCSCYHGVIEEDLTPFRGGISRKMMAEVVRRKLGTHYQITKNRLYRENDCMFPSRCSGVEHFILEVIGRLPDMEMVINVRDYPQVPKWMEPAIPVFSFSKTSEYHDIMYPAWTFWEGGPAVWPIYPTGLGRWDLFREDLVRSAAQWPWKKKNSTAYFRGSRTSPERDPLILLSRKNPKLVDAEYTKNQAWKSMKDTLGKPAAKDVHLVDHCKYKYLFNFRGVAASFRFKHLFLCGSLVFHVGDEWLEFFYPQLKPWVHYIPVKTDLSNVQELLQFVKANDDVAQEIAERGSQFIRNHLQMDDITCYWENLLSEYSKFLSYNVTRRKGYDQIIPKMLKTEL
UniProt Q04759, sequence (Q04759 whole entry, looked up): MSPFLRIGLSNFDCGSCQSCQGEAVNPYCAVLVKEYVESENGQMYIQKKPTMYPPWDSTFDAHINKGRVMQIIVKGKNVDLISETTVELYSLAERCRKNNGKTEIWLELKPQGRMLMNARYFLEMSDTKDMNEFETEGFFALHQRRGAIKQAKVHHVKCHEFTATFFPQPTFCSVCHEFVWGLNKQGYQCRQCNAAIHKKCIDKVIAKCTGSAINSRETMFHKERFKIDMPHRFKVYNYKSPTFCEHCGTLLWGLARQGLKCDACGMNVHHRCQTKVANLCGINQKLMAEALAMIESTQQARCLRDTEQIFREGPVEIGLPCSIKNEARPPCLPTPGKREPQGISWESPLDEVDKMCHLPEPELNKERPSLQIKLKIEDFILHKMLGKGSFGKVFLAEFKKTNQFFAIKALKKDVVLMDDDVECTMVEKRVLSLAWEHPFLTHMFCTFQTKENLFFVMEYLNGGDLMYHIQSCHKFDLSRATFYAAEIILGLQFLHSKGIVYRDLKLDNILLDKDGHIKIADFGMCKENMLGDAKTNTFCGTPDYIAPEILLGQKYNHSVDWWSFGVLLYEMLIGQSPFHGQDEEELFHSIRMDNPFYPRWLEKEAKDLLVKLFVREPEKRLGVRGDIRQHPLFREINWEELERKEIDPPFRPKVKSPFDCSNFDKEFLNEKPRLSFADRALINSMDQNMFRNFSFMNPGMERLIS
UniProt P19174, sequence (P19174 whole entry, looked up): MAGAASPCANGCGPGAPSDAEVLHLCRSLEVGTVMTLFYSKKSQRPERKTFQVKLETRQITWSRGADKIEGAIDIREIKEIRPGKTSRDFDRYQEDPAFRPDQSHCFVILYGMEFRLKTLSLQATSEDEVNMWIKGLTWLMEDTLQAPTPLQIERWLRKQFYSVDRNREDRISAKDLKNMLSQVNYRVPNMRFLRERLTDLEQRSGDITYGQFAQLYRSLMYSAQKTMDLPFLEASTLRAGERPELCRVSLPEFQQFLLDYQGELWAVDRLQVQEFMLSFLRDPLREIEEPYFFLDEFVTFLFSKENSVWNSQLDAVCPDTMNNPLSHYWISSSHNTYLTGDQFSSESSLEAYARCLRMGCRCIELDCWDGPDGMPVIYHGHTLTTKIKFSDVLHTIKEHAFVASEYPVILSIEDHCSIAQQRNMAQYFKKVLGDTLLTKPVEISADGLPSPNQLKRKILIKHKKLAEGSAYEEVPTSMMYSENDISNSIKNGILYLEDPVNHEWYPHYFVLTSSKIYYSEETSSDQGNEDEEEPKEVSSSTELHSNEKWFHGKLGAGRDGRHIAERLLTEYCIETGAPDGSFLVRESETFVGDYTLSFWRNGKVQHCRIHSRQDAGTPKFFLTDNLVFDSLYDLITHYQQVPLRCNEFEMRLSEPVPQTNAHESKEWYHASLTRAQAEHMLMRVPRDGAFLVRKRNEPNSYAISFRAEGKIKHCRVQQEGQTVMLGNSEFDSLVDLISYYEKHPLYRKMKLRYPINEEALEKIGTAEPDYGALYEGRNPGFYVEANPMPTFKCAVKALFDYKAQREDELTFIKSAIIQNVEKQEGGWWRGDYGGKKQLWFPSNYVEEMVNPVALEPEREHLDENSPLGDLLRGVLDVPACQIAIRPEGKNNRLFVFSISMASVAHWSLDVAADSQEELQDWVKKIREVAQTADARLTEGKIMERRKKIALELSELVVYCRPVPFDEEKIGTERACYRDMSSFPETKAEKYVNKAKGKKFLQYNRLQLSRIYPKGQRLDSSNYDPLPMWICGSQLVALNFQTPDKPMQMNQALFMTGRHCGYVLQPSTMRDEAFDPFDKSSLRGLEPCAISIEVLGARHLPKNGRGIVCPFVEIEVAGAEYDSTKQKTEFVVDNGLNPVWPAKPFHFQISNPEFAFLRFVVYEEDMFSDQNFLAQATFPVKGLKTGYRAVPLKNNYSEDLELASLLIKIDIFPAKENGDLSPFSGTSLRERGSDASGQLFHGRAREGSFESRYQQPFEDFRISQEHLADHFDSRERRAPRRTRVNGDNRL

Target	log2 fold change [1]	log2 fold change [2]	log2 fold change [3]	log2 fold change [4]	log2 fold change [5]	log2 fold change [6]	log2 fold change [7]	log2 fold change [8]	log2 fold change [9]	log2 fold change [10]	log2 fold change [11]	log2 fold change [12]	log2 fold change [13]	log2 fold change [14]	log2 fold change [15]	log2 fold change [16]	log2 fold change [17]	log2 fold change [18]	log2 fold change [19]	log2 fold change [20]
POMP (UniProt Q9Y244)	0.075	0.035	0.046	-0.067	-0.035	-0.014	-0.013	-0.114	-0.071	0.136	0.175	0.082	0.012	0.115	-0.153	-0.016	0.076	-0.03	-0.022	0.031
PGGHG (UniProt Q32M88)	0.061	-0.014	0.009	0.04	-0.029	0.127	0.02	0.017	-0.086	-0.02	-0.022	0.073	0.024	0.162	-0.123	0.082	-0.062	0.041	-0.08	0.042
PPM1G (UniProt O15355)	-0.086	-0.213	-0.165	0.187	0.108	-0.226	-0.088	-0.038	0.085	-0.104	-0.011	0.014	0.028	0.066	0.019	0.081	0.044	-0.089	-0.052	0.093
PRKAA1 isoform 2 (UniProt Q13131)	0.027	0.033	-0.032	-0.015	-0.19	-0.048	-0.006	-0.047	0.02	-0.004	0.029	-0.043	-0.007	0.013	-0.047	-0.014	0.004	0.016	-0.008	-0.03
PTGES3 (UniProt Q15185)	-0.023	-0.057	-0.215	0.023	0.088	-0.205	-0.059	0.034	0.032	-0.068	0.23	-0.091	0.055	0.004	0.016	-0.044	0.044	-0.038	0.007	0.027
PIGG (UniProt Q5H8A4)	-0.02	-0.015	-0.011	-0.037	0.013	0.175	-0.013	0.27 (active)	0.07	-0.057	-0.01	-0.062	0.073	0.019	-0.048	0.098	-0.122	0.049	0.046	0.017
PITRM1 isoform 2 (UniProt Q5JRX3)	-0.016	-0.045	-0.022	0.009	-0.027	-0.034	-0.051	0.09	-0.032	-0.005	-0.097	-0.229 (active)	0.124	-0.047	-0.009	-0.026	0.137	0.035	-0.04	-0.032
POGLUT1 (UniProt Q8NBL1)	-0.124	0	0.06	0.009	-0.004	0.039	0.069	-0.063	0.015	0.042	-0.086	0.076	-0.004	0.114	-0.051	0.035	-0.046	-0.132	0.036	-0.099
PKM (UniProt P14618)	0.012	0.024	0	-0.004	-0.028	-0.01	-0.052	-0.007	-0.01	0.011	0	-0.048	-0.004	-0.04	-0.073	0.012	-0.002	0.054	-0.033	0.026
PRKCQ (UniProt Q04759)	-0.034	-0.903 (active)	-0.185	0.017	-0.047	-0.03	0.003	0.002	0.043	-0.025	-0.044	-0.027	0.052	-0.003	-0.018	-0.206	0.021	-0.008	0.041	-0.053
PRPF4B (UniProt Q13523)	-0.064	-0.047	-0.052	0.085	-0.209	-0.32	0.022	-0.146	0.02	0.046	-0.024	0.253	0.187	0.164	-0.047	-0.1	-0.023	0.003	0.19	0.097
PLCG1 isoform 2 (UniProt P19174)	-0.131	-0.005	-0.007	0.1	-0.048	-0.128	0.088	0.054	0.012	-0.007	0.104	-0.139	0.038	0.017	0.05	0.012	-0.047	0.029	-0.003	0.046

Reference: the supplement of paper PMC10849652
